Assay results published in PubChem BioAssay (NCI).
About 83,000 compounds went through this panel and 20% of them were active in at least one assay; those are over-represented in the sample as a whole.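 The endpoint reported here, percent growth, reads 100 for growth as untreated, 0 for no net growth and -100 for all cells dead.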 Unmarked numbers belong to inactive results. Calls of active or inactive are those of the source. The calls were made as follows: active = growth percent below 10; inactive = the rest.

tested on: SW-620 colon; assay: NCI-60 one-dose screen, 48 h (100 = growth as untreated, 0 = no growth, -100 = all killed); details: 10 µM unless noted

SMILES	growth
CCCCC[C@@H]1Cc2cc(O)c(C(=O)O)c3c2[C@H](C[C@]2(OC[C@@H](CC(=O)[C@@](C)(CC)C(=O)OC)[C@@H]2C)O3)O1	111%
Nc1ncnc2c1N=C(c1ccc(Cl)cc1)CC(c1ccc3c(c1)OCO3)N2 (configuration not stated)	100%
O=[N+]([O-])/C(=C/C=C/c1ccccc1)c1ccccc1	5.75% (active)
Fc1ccc(-c2nn(-c3ccccc3)cc2-c2nc3ccccc3o2)cc1	63.1%
COc1cc(/C=C/C(=O)c2cccc(Nc3nc(Nc4ccccc4)nc(Nc4ccccc4)n3)c2)cc(OC)c1OC	35.4%
C#CCOc1cccc(Nc2ncnc3c(NC(=O)C=C)cccc23)c1	15.2%
CNc1nc(S(=O)c2ccc(C#N)cc2)nc2ccccc12 (configuration not stated)	76%
CC(=O)N(N=Nc1ccccc1)c1cccc2ccccc12	55.8%
O=C(/C=C/c1cn(-c2ccccc2)nc1-c1ccc([N+](=O)[O-])cc1)c1ccc(Cl)cc1	-27.6% (active)
COc1cc(-c2csc(NC(=O)c3cc(-n4cnc(C)c4)cc(C(F)(F)F)c3)n2)cc(OC)c1OC	77.9%
COc1ccc(-c2nc3c(c(-c4ccccc4)nn3-c3ccccc3)c(-c3ccc(N4CCOCC4)cc3)c2C#N)cc1	90.4%
CSc1nc2sc3c(c2c(=O)n1-c1ccc([N+](=O)[O-])cc1)CCCCC3	95.4%

tested on: MCF7 breast; assay: as above; details: 10 µM unless noted

SMILES	growth
CS(=O)(=O)Nc1cc(-c2ccc3ncnc(Nc4c(Cl)ccc5c4OCO5)c3c2)cnc1Cl	0.196% (active)
O=C(Nc1cc(Cl)ccc1O)c1ccc(Nc2ccnc(C(F)(F)F)c2)cc1	22.3%
Cc1cccc(N2CCN(CC(O)COc3ccc(Cl)cc3)CC2)c1 (configuration not stated)	121%
OCCOCCN(Cc1ccccn1)Cc1cc(I)cc(I)c1O	76%
COc1ccc(C2c3sc4c(F)cccc4c3Oc3nc[nH]c(=O)c32)cc1 (configuration not stated)	45.7%
N#Cc1cccc(F)c1	112%
C=C(C)[C@@H]1CC[C@]2(C(=O)NCC#CCN3CCN(C)CC3)CC[C@]3(C)[C@H](CC[C@@H]4[C@@](C)(CCC#N)[C@H](C(=C)C)CC[C@]43C)[C@@H]12	50.5%
O=C(O)c1[nH]c(=O)[nH]c(=O)c1[N+](=O)[O-]	98.8%
O=c1c2cc(-c3ccccc3)sc2nc2sc(-c3ccccc3)nn12	97.6%
CCOC(=O)c1c(C)nc2c(c1N)CC(=O)N2Cc1cc(F)cc(Cl)c1	84.9%
COc1ccc(C(=S)N2CCN(c3ccccc3Cl)CC2)cc1OC	106%
C#Cc1cccc(Nc2ncnc3ccc(-c4cnc(N)nc4)cc23)c1	15.7%
Cc1ccc(/C=C2\CN(C(=O)OC(C)(C)C)C/C(=C\c3ccc(C)cc3)C2=O)cc1	15.7%
COC(=O)/C(CCC=C(C)C)=C1\[C@@H](OC(C)=O)C[C@@]2(C)[C@H]1C[C@@H](O)[C@H]1[C@@]3(C)CC[C@H](NCCN)[C@@H](C)[C@@H]3CC[C@@]12C	72.3%
Cc1cc(Cl)ccc1Nc1nc(C(F)(F)F)ccc1C(=O)N/N=C/c1ccc([N+](=O)[O-])cc1	-47.7% (active)
CCOC(=O)c1cc(C(=O)c2cc(OC)c(OC)c(OC)c2)n2ccc(-c3ccncc3)cc12	107%
C[C@@H]1CCC[C@H]1CC(N)C(=O)O (some centres not stated)	91.7%
Cc1ccc(Cc2cnc(NC(=O)c3cc(Br)cs3)s2)cc1	30.3%
O=C1C(Cl)=C(Oc2ccccc2)C(=O)c2ccccc21	73%
CC/C(=C(/c1ccc(Cl)cc1)c1ccc(OCCN2CCCC2)cc1)c1ccc(OC)cc1	18.5%
N=C(N)c1ccc(-c2ccc(-c3cc(Cl)cc(Cl)c3)o2)o1	-77.6% (active)
COc1cc(-n2cc(-c3cc(O)c(C/C=C(\C)CCC=C(C)C)c(O)c3)nn2)cc2c1O[C@]1(C)CC[C@@H](O)C(C)(C)[C@H]1C2	7.25% (active)
COc1cccc([C@H]2c3[nH]c4ccccc4c3C[C@H]3C(=O)N(CCCCCCC(=O)NO)CC(=O)N23)c1	53.7%
CC(O)c1cnc(/C=C2\SC(=S)N(Cc3ccccc3)C2=O)s1 (configuration not stated)	27.4%
Cc1cc(Cl)ccc1NC(=O)c1cc2ccccc2cc1O	2.86% (active)
